Molecules are shown by their SMILES. Among all 410,000 compounds or so, about 6,400 (1.6%) were called active. Another 20% or so got no clear call; they are omitted. The sample as a whole holds a higher share of actives than the screen did. Unmarked numbers belong to inactive results. Calls come from the whole dose curve; as a rule, active = well fitted inhibition curve with a large enough effect; inconclusive = small, poorly fitted or top-dose-only effect; inactive = no such curve, though single readings can be large or run the other way.
% is set by controls: 0 for no effect and ±100 for the full control effect; potency is the fitted concentration of half-maximal effect.

Glucagon-like peptide 1 receptor (Homo sapiens), sequence (P43220 whole entry, looked up): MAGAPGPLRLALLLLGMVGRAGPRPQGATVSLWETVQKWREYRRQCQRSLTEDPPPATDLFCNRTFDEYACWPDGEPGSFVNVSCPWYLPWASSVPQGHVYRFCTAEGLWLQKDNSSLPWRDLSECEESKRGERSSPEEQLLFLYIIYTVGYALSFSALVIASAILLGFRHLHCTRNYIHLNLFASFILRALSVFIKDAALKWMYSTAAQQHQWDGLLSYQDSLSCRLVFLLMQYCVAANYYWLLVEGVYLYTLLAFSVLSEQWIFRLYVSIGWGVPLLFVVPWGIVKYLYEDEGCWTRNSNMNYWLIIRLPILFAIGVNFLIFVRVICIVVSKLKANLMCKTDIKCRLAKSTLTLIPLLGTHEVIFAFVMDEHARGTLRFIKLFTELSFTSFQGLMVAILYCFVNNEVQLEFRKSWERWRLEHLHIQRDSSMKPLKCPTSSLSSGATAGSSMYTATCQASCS

The target of the experiment is Glucagon-like peptide 1 receptor (Homo sapiens) (UniProt P43220). Description: qHTS of GLP-1 Receptor Inverse Agonists (Inhibition Mode). Note: nearly all actives have a fitted effect of over 55% in size. To be noted: HEK293 GLP-1R CRE-luciferase, luminescence, 24 h, GLP-1R form is constitutively active; series mostly up to 38.3 µM; activity change, negative = inhibition: at the top concentration. In outline:
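Assay principle: reduced luminescence from a cAMP-responsive reporter in HEK293 cells co-expressing a constitutively active GLP-1R. Conditions: 24 hr compound incubation, 37 deg C, 5% CO2.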
For the compound `CCOC(=O)c1cc2cc(OC)ccc2n1C1CCN(C)CC1`, the “activity change, negative = inhibition” value was -8.03%.
Consider `C[C@@H]1CN([C@@H](C)CO)C(=O)c2cc(NS(C)(=O)=O)ccc2O[C@@H](C)CCCCO[C@H]1CN(C)C(=O)Nc1ccc2c(c1)OCO2`, for which the “activity change, negative = inhibition” value is -2.44%.
For `CCc1cccc(NC(=O)CCCN2C(=O)C(c3ccccc3)Oc3cccnc32)c1` (configuration not stated), the Potency was 7.94 µM (active).
Regarding `Cc1ccccc1NC(=S)N(CCCN1CCOCC1)Cc1cccs1`, the “activity change, negative = inhibition” value was 3.07%.
For `CCc1ccccc1NC(=S)N(CCN1CCCCCC1)Cc1ccco1`, the “activity change, negative = inhibition” value was 1.16%.
The same measure, in the same setting: the same measure for `COc1ccc(C(O)c2nc(-c3ccc4c(c3)OCO4)cs2)cc1` (configuration not stated): -1.54%; for `COc1cccc(-c2cc3nc(NCc4ccccc4OC)n(C)c(=O)c3s2)c1`: -8.68%.
For the compound `O=C(NCCC1CCCCN1S(=O)(=O)c1cccs1)C(=O)Nc1ccc(F)cc1F` (configuration not stated), the Potency was 6.31 µM (active).
For `COc1ccc(NC(=O)CSc2nccn2Cc2ccc3c(c2)OCO3)cc1`, the “activity change, negative = inhibition” value was 4.25%.
Still for that read-out and setting: the same measure for `CCCOc1ccc(NC(=O)CC2C(=O)N(c3ccccc3)C(=O)N2Cc2ccco2)cc1` (configuration not stated): -8.02%; for `Cc1noc(C)c1NC(=O)N(C)C[C@@H]1Oc2cc(Br)ccc2S(=O)(=O)N([C@@H](C)CO)C[C@H]1C`: 10.7%; for `COCCN(CCOC)S(=O)(=O)c1ccc(/C(O)=C(\C#N)c2nc3ccccc3[nH]2)cc1`: 55.1%.
On the same count and under the same terms, in the case of `N#C/C(=C(/O)COc1cccc2ccccc12)c1nc2ccccc2[nH]1` it was -24.5%.
With `Cc1ccc(NC(=S)N(CCCN2CCCC2)Cc2cccn2Cc2ccc(Cl)cc2)cc1`, the Potency was 2.24 µM (active).
As for `O=C(COC(=O)CCc1c[nH]c2ccccc12)Nc1cccc(Cl)c1`, the “activity change, negative = inhibition” value is 5.53%.
Still for that read-out and setting: the same measure for `CC(C)C[C@H]1CN([C@@H](Cc2ccccc2)CN2CCC[C@@H]2CN2C(=O)C(=O)NC[C@@H]2Cc2ccc(O)cc2)C(=O)C(=O)N1CCc1ccccc1`: 14.2%; for `COc1ccc(CNCCCO)cc1OC`: 1.12%.
The same measure, in the same setting: the same measure for `CCOCCCNCc1cc(Br)ccc1OCC`: -7.98%.
As for `CC(C)c1ccc2c(c1)c(SC(C)(C)C)c(CC(C)(C)C(=O)O)n2Cc1ccc(Cl)cc1`, the Potency was 2.82 µM (active).
Consider `COCCCn1c(C(=O)NC2CCCCC2)cc2c(=O)n3cccc(C)c3nc21`, for which the “activity change, negative = inhibition” value is 33.4%.
Take `COC(=O)c1ccc2nc(-c3ccc(C)cc3)c(Cc3ccc(OC)cc3C)n2c1`: the “activity change, negative = inhibition” value is 6.74%.
Still for that read-out and setting: in the case of `COc1cc(C)c(CN2CCN(C(=O)CCC(=O)c3ccc(C)s3)CC2)cc1OC` it was 1.27%.
Still for that read-out and setting: the same measure for `O=C1C(Sc2cccc(F)c2)=C[C@@]2(O)CC[C@@H](O)[C@]1(Sc1cccc(F)c1)[C@H]2O`: -6.13%.
On the same count and under the same terms, in the case of `Cn1c(C(=O)NCCCN2CCN(c3cccc(Cl)c3)CC2)cc2c(=O)n(C)c3ccccc3c21` it was 4.05%.
Turning to `Cc1ccc(OCc2nnc(SC3CCc4ccccc4C3=O)n2C)cc1` (configuration not stated), the Potency was 7.08 µM (active).
In the case of `COc1ccc(N2CCN(CCNC(=O)c3nnc(Cc4c(F)cccc4Cl)o3)CC2)cc1`, the “activity change, negative = inhibition” value is 5.26%.
Same read-out and setting: in the case of `CSc1ncnc2c1ncn2CCCNCC(C)c1ccccc1` (configuration not stated) it was -1.2%; in that of `CCCCCCCCN1C(=O)[C@H](CC(=O)NCC23CC4CC(CC(C4)C2)C3)C[C@@]2(C(=O)OC)CCCCC=C12`, -8.58%.
Same read-out and setting: in the case of `CCNC(=O)C1(C)CCN(C(=O)c2ccccc2)C1` (configuration not stated) it was 20.5%.
`CCOC1=C2[C@@H](CN(S(=O)(=O)c3ccc(C)cc3)[C@H]2c2ccccc2F)[C@H]2C(=O)N(Cc3ccccc3)C(=O)[C@H]2C1`: the “activity change, negative = inhibition” value is -39.2%.
On the same count and under the same terms, in the case of `CCCNC(=O)c1cc(C2CCCN(C(=O)c3ccc4c(c3)CCO4)C2)on1` (configuration not stated) it was 0.506%; in that of `O=C(Cn1c(=O)nc(-c2ccccc2)c2cc(Cl)ccc21)NCc1ccc(Cl)cc1`, -8.05%.
On to `CC(C)(C)c1nc2ccccc2c(=O)n1N1C(=O)c2ccccc2C1=O`, for which the Potency was 10 µM (active).
`CC1CCCN(CC(O)COCc2ccccc2)C1` (configuration not stated): the “activity change, negative = inhibition” value was -6.19%.
In the case of `CCCCCCCC(=O)NC(Nc1ccccc1OC)C(Cl)(Cl)Cl` (configuration not stated), the Potency was 6.31 µM (active).
On to `Nc1nc2cc(Cl)ccc2n1N`, for which the “activity change, negative = inhibition” value is -52.9%.
On the same count and under the same terms, in the case of `CC(=O)NN=C(C)c1ccc(NC(=O)C2CC2)cc1` it was -13.4%; in that of `CCCCCCNC(=O)O[C@]12C[C@@H](C(=O)OC)[C@@H](C(=O)OC)C[C@@]1(O)CN(S(=O)(=O)c1ccc(C)cc1)C2`, -28.7%; in that of `CCc1ccccc1NC(=S)Nc1cc(OC)c(NC(=O)C(C)C)cc1OC`, -3.86%.
In the case of `Cc1cccc(N2CCN(Cc3nc(C4CC4)no3)CC2)n1`, the “activity change, negative = inhibition” value is -5.11%.
Still for that read-out and setting: the same measure for `O=C(COC(=O)c1cccc(Cl)c1Cl)NC1CCCCCC1`: -2.12%.
As for `O=C(NCCS(=O)(=O)N1CCN(c2ccccc2)CC1)c1cc(=O)c2ccccc2o1`, the “activity change, negative = inhibition” value is -0.814%.
Same read-out and setting: the same measure for `COc1ccc(CN2C(=O)C(CC(=O)NC3CCCCC3)CC(C(=O)N3CCOCC3)=C2C)cc1` (configuration not stated): 10.1%; for `CCOC(=O)N1C(=O)C[C@](Sc2ccc(C)cc2)(C(=O)OC)[C@H]1c1ccccc1`: 5.79%; for `O=C(NCc1ccncc1)NC12CC3CC(CC(C3)C1)C2`: -8.91%.
With `Oc1ccc(-c2nc3ccc(Cl)cn3c2Nc2ccc3c(c2)OCO3)cc1`, the “activity change, negative = inhibition” value was 5.13%.
The same measure, in the same setting: the same measure for `Cc1ccc2cccc(NC(=O)c3ccc(OC(C)C)cc3)c2n1`: 5.71%; for `COCCNC(=O)c1ccccc1-c1nc(-c2ccccc2Cl)no1`: -3.04%; for `CCN1CC(CN(C)Cc2nc(-c3ccc(Cl)cc3)no2)CC1=O` (configuration not stated): -4.38%.
Take `CCOC(=O)c1c(NC(=O)COC(=O)c2ccc(S(=O)(=O)C(F)F)cc2)sc(C(=O)N(C)C)c1C`: the “activity change, negative = inhibition” value was 12.2%.
Turning to `CC1(C)NC(=O)N(CC(=O)Nc2ccc(-c3ccccc3)cc2)C1=O`, the “activity change, negative = inhibition” value is 0.129%.
On to `CCc1nc2c(OCc3ccc(F)c(F)c3)cccn2c1N(C)C(=O)c1ccco1`, for which the “activity change, negative = inhibition” value was -6.92%.
Same read-out and setting: the same measure for `Cc1c(C)n(Cc2ccc(Cl)cc2)c2ccc(C(=O)NCCc3ccc(S(N)(=O)=O)cc3)cc12`: -12.1%; for `COCCNC(=O)c1cc2c(Br)ccc(Br)c2nc1N`: 3.82%.
Regarding `CC1Cc2ccccc2N1S(=O)(=O)c1cccc(C(=O)NCC(c2ccco2)N2CCCC2)c1` (configuration not stated), the Potency was 10 µM (active).
With `CC12c3ccccc3C(c3ccccc31)C1C(=O)N(Cc3cccnc3)C(=O)C12` (configuration not stated), the Potency was 8.91 µM (active).
On to `Cc1ccc(NC(=O)CCC(=O)N2CCC(c3ccccc3)=N2)cc1S(=O)(=O)N1CCCCC1`, for which the “activity change, negative = inhibition” value is 4.32%.
On the same count and under the same terms, the same measure for `CCNC(=S)Nc1cccc(Cl)c1C`: -2.4%; for `CN(C)C1CN(Cc2cn(Cc3ccccc3)nn2)S(=O)(=O)C1` (configuration not stated): 8.92%; for `N#CCCC(C#N)(c1cccnc1)N1CCOCC1` (configuration not stated): -2.69%.
For `Cc1ccc(-c2c(N)nc3ncccn23)cc1`, the “activity change, negative = inhibition” value is 8.12%.
With `CCN(CC)CCNC(=O)c1ccc(NC(=O)c2cc(-c3ccncc3)nc3ccccc23)cc1`, the Potency is 12.6 µM (active).
For the compound `CCOC(=O)N1CCN(C(=O)C[C@@H]2C[C@@]3(C(=O)OC)CC(C)(C)CC=C3N(Cc3ccco3)C2=O)CC1`, the “activity change, negative = inhibition” value was -19.4%.
For `CCOC(=O)N/N=C/c1cn(Cc2ccccc2Cl)c2ccccc12`, the Potency was 7.94 µM (active).
With `OC(COc1ccc2c(c1)CCC2)CN1CCN(c2cccc(Cl)c2)CC1` (configuration not stated), the Potency is 10 µM (active).
Take `CCOC(=O)[C@]12CCC=C1N(Cc1ccco1)C(=O)[C@H](CC(=O)N1CCSCC1)C2`: the “activity change, negative = inhibition” value was 8.51%.
Same read-out and setting: the same measure for `CCc1nc2ccc(C(=O)NC3CCN(Cc4ccccc4)CC3)cn2c1N(CC)CCOC`: 9.54%; for `CSc1ccc(CN2CCC2(C)C(=O)Nc2ccc(C)c(O)c2)cc1` (configuration not stated): -23.4%.
Take `CCCc1c(-c2ccccc2F)ncn1Cc1ccccc1OC`: the “activity change, negative = inhibition” value was -29.9%.
For the compound `COc1ccc(OC)c(C(=O)NC2CCCc3c2cnn3-c2cc(C)cc(C)c2)c1` (configuration not stated), the Potency is 10 µM (active).
The same measure, in the same setting: in the case of `CCCc1c(C(=O)Nc2ccc(F)cc2)cnn1-c1ccccc1` it was 10 µM (active).
For the compound `COc1cc(C(C)=O)ccc1OC(=O)CN1C(=O)c2ccccc2C1=O`, the “activity change, negative = inhibition” value was 18.4%.
On the same count and under the same terms, in the case of `O=C(c1ccc(-c2ccccc2)cc1)C1CCCN(C(=O)c2cncs2)C1` (configuration not stated) it was -53%.
Turning to `CCOC(=O)[C@]12CCC=C1N(CCC1=CCCCC1)C(=O)[C@H](CC(=O)NCc1ccc(C)o1)C2`, the “activity change, negative = inhibition” value is 14%.
With `C[C@H]1CN([C@@H](C)CO)C(=O)c2cc(-c3ccccc3F)cnc2O[C@H]1CN(C)C(=O)C1CCOCC1`, the “activity change, negative = inhibition” value is -13.6%.
For `CCC1=Nc2cc(C(=O)NCCCN3CCOCC3)ccc2Sc2ccc(Br)cc21`, the Potency is 11.2 µM (active).
With `Cc1ccc(F)c(S(=O)(=O)NC(=O)C2(C)CCN2C(=O)c2ccco2)c1` (configuration not stated), the “activity change, negative = inhibition” value was 24.1%.
The same measure, in the same setting: in the case of `C[C@@H]1Cn2cnc(C(=O)Nc3ccc(CNC(=O)OC(C)(C)C)cc3)c2C(=O)N1` it was 10.1%; in that of `CCCC(=O)N1CCC1(C)C(=O)NCc1ccc(C(C)C)cc1` (configuration not stated), 17.7%.
The same measure, in the same setting: the same measure for `O=C(O)c1ccccc1Cc1ccc(F)c2ccccc12`: -24.8%.
Still for that read-out and setting: the same measure for `CCCCCCSc1ccc([C@@H]2[C@H]3C(=O)N(CC)C(=O)[C@H]3[C@]3(C(=O)OC)CCCCN23)cc1`: -8.07%.
Regarding `CN(c1ccccc1)S(=O)(=O)c1cccc(NC(=O)Cc2c(F)cccc2Cl)c1`, the Potency is 7.94 µM (active).
`Cc1cc(Cl)ccc1NC(=O)Cc1ccc(NC(=O)N2CCCCc3ccccc32)cc1`: the “activity change, negative = inhibition” value was 1.66%.
As to `Cc1ccc(CN(Cc2cccnc2)C(=S)Nc2cc(Cl)ccc2C)cc1`, the Potency was 10 µM (active).
As for `CCCN(CC1COc2ccccc2O1)C(=S)Nc1ccc(C)cc1` (configuration not stated), the Potency is 11.2 µM (active).
As to `CC1=C(C(=O)N2CCOCC2)CC(CC(=O)NCc2cccs2)C(=O)N1CCCN1CCCC1=O` (configuration not stated), the “activity change, negative = inhibition” value was 8.47%.
The same measure, in the same setting: the same measure for `C[C@H](O)[C@@H]1C(=O)N2CCc3c([nH]c4ccccc34)[C@@H]2C[C@@H]1N(C)C(=O)Nc1ccc(F)cc1`: -27.5%; for `COc1cc(OC)c(C(=O)OCC(=O)N2CC(=O)Nc3ccccc32)cc1OC`: 19.5%.
Still for that read-out and setting: the same measure for `COC(=O)C1(C(=O)OC)C/C=C\CN(S(=O)(=O)c2ccccc2[N+](=O)[O-])CCC1`: 15.5%.
Same read-out and setting: the same measure for `CC[C@@H]1CC2=C(C(=O)OC(C)(C)O2)[C@@H](CC)O1`: 26.8%.
On to `O=C(c1cccs1)N1C[C@H](n2cc(C3CC3)nn2)[C@@H](O)C[C@@H]1c1ccccc1`, for which the Potency entry is “inactive”.
In the case of `CCNC(=O)CN(c1ccc(C)cc1)S(=O)(=O)c1ccc(SC)cc1`, the “activity change, negative = inhibition” value was -13.4%.

Values taken from PubChem BioAssay AID624417 (National Center for Advancing Translational Sciences (NCATS), 2012).
